Records with an inconclusive call do not appear. Activity calls are given as the source filed them. Unless noted, calls follow the shape of the dose curve; as a rule, active = well fitted curve in the direction sought with a large enough effect in the repeat runs; inconclusive = weak or mixed curves; inactive = no such curve, though single readings can be large; an effect the other way counts as inactive or inconclusive.

Experimental findings from PubChem BioAssay (Tox21) are described below.

The nature of assay [1]: qHTS assay to identify small molecule antagonists of the estrogen receptor alpha (ER-alpha) signaling pathway using the BG1 cell line in the presence of 0.1 nM 17-beta-estradiol - cell viability counter screen (AID 1259241). Also: nearly all actives have a fitted effect of over 40% in size. Put shortly: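 Following 5 days in phenol red-free medium with charcoal-stripped serum, VM7Luc4E2 cells received test compounds alongside 0.1 nM 17beta-estradiol (final) at 37C for 22 hr. Live cells were then quantified via protease-substrate fluorescence.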

A short description of assay [2]: qHTS assay to identify small molecule antagonists of the androgen receptor (AR) signaling pathway using the MDA cell line in the presence of 0.5 nM R1881 - cell viability counter screen (AID 1259242). Also: nearly all actives have a fitted effect of over 45% in size. Put shortly: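 Human breast carcinoma MDA-kb2 cells, cultured without CO2, receive compounds alongside 0.5 nM (final) R1881 agonist. After 16 hr at 37C, viability is taken as live-cell protease signal.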

Assay [3] is described as follows: qHTS assay to identify small molecule HDAC inhibitors (AID 1259364). Also: potency is read from the fitted curve at half-maximal effect.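 Also: wild-type HCT-116 cells with endogenous class I/II HDAC activity; nearly all actives have a fitted effect of over 45% in size.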 Put shortly: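 After a 2 hr compound incubation (37C, 5% CO2), HCT-116 cells seeded at 1,500/well the day before received HDAC-Glo reagent; signal read as luminescence after 30 min at room temperature.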
For orientation: qHTS replaces the single test concentration by a dilution series.

Assay [4] is described as follows: qHTS assay to identify small molecule HDAC inhibitors - cell viability counter screen (AID 1259365). Also: series mostly up to about 92 µM; nearly all actives have a fitted effect of over 50% in size. Put shortly: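 HCT-116 wild-type, overnight attachment; 2hr drug exposure, 37C; CellTiter-Glo luminescent ATP readout after 30min RT.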
Assay [5] can be described thus: qHTS assay to identify small molecule agonists of the sonic hedgehog signaling (Shh) pathway - cell viability counter screen (AID 1259366). Also: nearly all actives have a fitted effect of over 50% in size. Also: potency is read from the fitted curve at half-maximal effect. Summed up: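 Compounds in DMSO were pin-transferred onto 3T3 Gli1-Luc cells that had settled 4hr; plates then stood 24hr at 37C and 5% CO2. One hour before the end, CellTiter-Fluor was added and fluorescence recorded.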
A short description of assay [6]: qHTS assay to identify small molecule antagonists of the sonic hedgehog signaling (Shh) pathway - cell viability counter screen (AID 1259367). Also: nearly all actives have a fitted effect of over 55% in size. Put shortly: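 Tox21 library chemicals were tested on a Gli1-Luc NIH/3T3 clone (2,000 cells/well) stimulated by conditioned medium; viability was quantified as fluorescence from CellTiter-Fluor reagent added at 23 hr.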
A short description of assay [7]: qHTS assay to identify small molecule agonists of the sonic hedgehog signaling (Shh) pathway (AID 1259368; calls by dose curve;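 also: NIH/3T3-derived 3T3Gli1-Luc cells carrying a stable Gli1-driven firefly luciferase reporter; series mostly up to about 92 µM; nearly all actives have a fitted effect of over 15% in size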). Put shortly: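 Stable NIH/3T3 Gli1-Luc reporter clone; 24 hr cpd exposure after a 4 hr settling period; luminescence endpoint.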
Assay [8] can be described thus: qHTS assay to identify small molecule antagonists of the sonic hedgehog signaling (Shh) pathway (AID 1259369; calls by dose curve; also: nearly all actives have a fitted effect of over 45% in size; also: potency is read from the fitted curve at half-maximal effect). Summed up:
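Gli1 transcriptional reporter (firefly Luc) in NIH/3T3 background, conditioned-medium activated. 24hr exposure, luminescence endpoint.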

The nature of assay [9]: qHTS assay to identify small molecule agonists of the androgen receptor (AR) signaling pathway in the presence of an antagonist - cell viability counter screen (AID 1259379).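 Also: MDA-kb2 human breast cancer cells carrying an MMTV luciferase reporter; series mostly up to about 92 µM; nearly all actives have a fitted effect of over 25% in size.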 Put shortly:
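Counter screen for cell viability run in parallel with the AR agonist-mode luciferase assay. MDA-kb2 cells were co-treated with nilutamide (3.0uM final) and compounds, then incubated 16 hr at 37C, and CellTiter-Fluor fluorescence was measured.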

Assay [10] in a line: qHTS assay to identify small molecule agonists of the estrogen receptor beta (ER-beta) signaling pathway - cell viability counter screen (AID 1259380). Also: nearly all actives have a fitted effect of over 30% in size. Put shortly: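 In this qHTS counter screen, HEK293T cells carrying an ER-beta/UAS beta-lactamase reporter, grown in 2% charcoal-stripped FBS, received compound for 16 hr; ATP-based CellTiter-Glo luminescence was then read after 30 min at room temperature.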

Assay [11] is described as follows: qHTS assay to identify small molecule antagonists of the estrogen receptor beta (ER-beta) signaling pathway - cell viability counter screen (AID 1259382). Also: series mostly up to about 92 µM; nearly all actives have a fitted effect of over 55% in size. Put shortly: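 HEK293T ER-beta-UAS-bla, 2% charcoal-stripped FBS; compounds + 1nM E2 16 hr 37C; CellTiter-Glo luminescence, 30 min RT.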
Assay [12] can be described thus: qHTS assay to identify small molecule agonists of the estrogen receptor alpha (ER-alpha) signaling pathway in the presence of an antagonist - cell viability counter screen (AID 1259386).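 Also: series mostly up to about 92 µM; cells exposed to compounds for 22 h at 37 °C before the viability read; nearly all actives have a fitted effect of over 30% in size.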 Summed up: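 Steps: 5-day stripped-FBS culture; seed and incubate 24hr; add ICI-182,780 (10.0nM final); pin 15-point compound titration; incubate 22hr at 37C; add CellTiter-Fluor at 21hr; read fluorescence.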

Assay [13] addresses Estrogen receptor beta (Homo sapiens) (UniProt Q92731). Put plainly: qHTS assay to identify small molecule agonists of the estrogen receptor beta (ER-beta) signaling pathway (AID 1259377; active = well fitted activation curve with a large enough effect in the signal ratio in the repeat runs, not every such curve was filed as active; the % refers to the signal ratio). Put shortly: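 qHTS in ER-beta-UAS-bla HEK293T cells: 6 hr settling, then 16 hr compound at 37C, then LiveBLAzer substrate 2 h at RT before fluorescence reading.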
A short description of assay [14]: qHTS assay to identify small molecule agonists or antagonists of the thyroid stimulating hormone receptor (TSHR) signaling pathway - wild type cell line counter screen (AID 1259384; calls by dose curve). Put shortly: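 Wild-type Hek293 cells, 800/well, 18 h at 37C, then compound with Ro20-1724 for 30 min RT. cAMP by HTRF (cAMP-d2/anti-cAMP cryptate), 1 h RT, fluorescence read. 15 concentrations, triplicates.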

The target of assay [15] is Thyrotropin receptor (Homo sapiens) (UniProt P16473). Put plainly: qHTS assay to identify small molecule antagonists of the thyroid stimulating hormone receptor (TSHR) signaling pathway (AID 1259385; calls by dose curve; also: nearly all actives have a fitted effect of over 20% in size). Put shortly: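 TSHR-HEK293 cells (800/well) plated 18 h, then compounds with Ro20-1724 and TSH at 1.5 ng/mL final, 30 min at room temperature. cAMP quantified by HTRF (cAMP-d2/anti-cAMP-cryptate, 1 h); 15 concentrations in triplicate.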
Thyrotropin receptor (Homo sapiens), sequence (P16473 whole entry, looked up): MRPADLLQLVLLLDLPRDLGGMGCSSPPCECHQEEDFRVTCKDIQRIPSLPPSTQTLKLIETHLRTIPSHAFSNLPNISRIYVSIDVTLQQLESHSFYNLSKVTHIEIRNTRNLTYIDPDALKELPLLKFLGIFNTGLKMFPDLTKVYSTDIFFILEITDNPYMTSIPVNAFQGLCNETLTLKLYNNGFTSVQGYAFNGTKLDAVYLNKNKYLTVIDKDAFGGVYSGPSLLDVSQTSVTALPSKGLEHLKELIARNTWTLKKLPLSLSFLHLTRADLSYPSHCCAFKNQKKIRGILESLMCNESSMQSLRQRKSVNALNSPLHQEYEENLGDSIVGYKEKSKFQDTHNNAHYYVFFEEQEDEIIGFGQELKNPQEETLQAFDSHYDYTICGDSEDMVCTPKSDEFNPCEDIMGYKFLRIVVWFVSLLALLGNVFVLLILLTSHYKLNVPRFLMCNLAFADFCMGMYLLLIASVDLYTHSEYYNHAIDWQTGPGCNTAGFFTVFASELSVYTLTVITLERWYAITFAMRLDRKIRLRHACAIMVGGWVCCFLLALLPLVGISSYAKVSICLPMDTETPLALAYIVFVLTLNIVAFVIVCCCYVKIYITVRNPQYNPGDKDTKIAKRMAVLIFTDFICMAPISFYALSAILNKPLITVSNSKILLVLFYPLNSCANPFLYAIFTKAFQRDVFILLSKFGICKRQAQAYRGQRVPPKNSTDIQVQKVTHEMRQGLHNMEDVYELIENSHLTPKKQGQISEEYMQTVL

For assay [16], the target named is Estrogen receptor beta (Homo sapiens) (UniProt Q92731). Kind of assay: qHTS assay to identify small molecule antagonists of the estrogen receptor beta (ER-beta) signaling pathway (AID 1259378; active = well fitted inhibition curve with a large enough effect in the signal ratio in the repeat runs, not every such curve was filed as active; the % refers to the signal ratio). Summed up:
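ER-beta-UAS-bla HEK293T cells in 2% charcoal-stripped FBS medium treated with compound plus 1nM final 17-beta-estradiol for 16 hr at 37C. Beta-lactamase reporter read by FRET substrate fluorescence after 2 hours at room temperature.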

The target of assay [17] is Estrogen receptor (Homo sapiens) (UniProt P03372). Put plainly: qHTS assay to identify small molecule agonists of the estrogen receptor alpha (ER-alpha) signaling pathway in the presence of an antagonist (AID 1259383; calls by dose curve; also: top concentration of the series differs between compounds; nearly all actives have a fitted effect of over 15% in size). Put shortly: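 ER-alpha agonism measured under antagonist challenge: 10.0nM ICI-182,780 (final) plus compound, 15 concentrations, 22hr, VM7Luc4E2 ERE-luciferase cells. Read by luminescence.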
Estrogen receptor (Homo sapiens), sequence (P03372 whole entry, looked up): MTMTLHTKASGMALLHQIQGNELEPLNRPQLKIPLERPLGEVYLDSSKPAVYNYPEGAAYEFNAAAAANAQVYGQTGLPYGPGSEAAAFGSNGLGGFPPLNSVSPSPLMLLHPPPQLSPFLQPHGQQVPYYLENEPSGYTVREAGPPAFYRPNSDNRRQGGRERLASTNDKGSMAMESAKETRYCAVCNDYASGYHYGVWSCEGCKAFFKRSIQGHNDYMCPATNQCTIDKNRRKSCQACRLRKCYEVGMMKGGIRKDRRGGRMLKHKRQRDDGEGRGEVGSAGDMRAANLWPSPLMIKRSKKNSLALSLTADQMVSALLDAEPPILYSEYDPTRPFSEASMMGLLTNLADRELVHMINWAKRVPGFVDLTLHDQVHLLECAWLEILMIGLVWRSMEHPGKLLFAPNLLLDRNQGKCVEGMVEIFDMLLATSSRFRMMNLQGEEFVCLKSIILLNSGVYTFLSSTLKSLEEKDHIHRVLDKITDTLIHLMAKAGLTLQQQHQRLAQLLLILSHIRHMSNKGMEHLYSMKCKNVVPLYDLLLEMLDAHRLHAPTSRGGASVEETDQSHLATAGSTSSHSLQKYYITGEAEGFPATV

Estrogen receptor beta (Homo sapiens), sequence (Q92731 whole entry, looked up): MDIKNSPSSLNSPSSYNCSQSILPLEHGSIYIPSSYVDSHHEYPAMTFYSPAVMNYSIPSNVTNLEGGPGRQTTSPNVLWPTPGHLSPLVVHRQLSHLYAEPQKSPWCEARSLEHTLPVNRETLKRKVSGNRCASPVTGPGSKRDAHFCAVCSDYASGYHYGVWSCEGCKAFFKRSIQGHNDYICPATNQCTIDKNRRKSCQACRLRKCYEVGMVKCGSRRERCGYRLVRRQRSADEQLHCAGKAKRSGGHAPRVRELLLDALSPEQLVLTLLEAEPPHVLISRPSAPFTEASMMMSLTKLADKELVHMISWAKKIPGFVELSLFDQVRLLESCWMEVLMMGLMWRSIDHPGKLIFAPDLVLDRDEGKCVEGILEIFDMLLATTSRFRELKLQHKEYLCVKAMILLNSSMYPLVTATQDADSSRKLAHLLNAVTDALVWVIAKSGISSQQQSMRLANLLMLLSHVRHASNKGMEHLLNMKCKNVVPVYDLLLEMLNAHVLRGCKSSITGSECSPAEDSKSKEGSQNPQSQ

In the case of `CC(=O)O.CC(=O)O.CC(=O)O.CC(=O)O.CC(=O)O.CC(=O)O.CC(=O)O.O.O.[Cr].[Cr].[Cr]`, the Potency result in assay [1], in assay [2], in [3], in [4], in assay [5] and in assay [6] was “inactive” in each case. Also, the Potency result in assay [7], in assay [8], in [9], in [10], in [11] and in assay [12] was “inactive” throughout.

As to `CSSC`, the Potency result in assay [1], in [2], in assay [3], in [4], in [5] and in assay [6] was “inactive” throughout. The Potency result in [13], in assay [9], in assay [10], in assay [11], in assay [14] and in [15] was “inactive” each time. Also, the Potency result in [12] was “inactive”. Also, the Potency in assay [8] is 15.5 µM (active).

Regarding `CCCCCON=O`, the Potency entry in [1], in assay [2], in assay [3], in assay [4], in assay [5] and in assay [6] was “inactive” throughout. The Potency entry in assay [7], in assay [13], in assay [9], in [10], in assay [11] and in assay [14] was “inactive” in each case. In addition, the Potency result in assay [15] was “inactive”.

Consider `O=C(Nc1ccc(F)cc1F)c1cccnc1Oc1cccc(C(F)(F)F)c1`, for which the Potency entry in assay [1], in [2], in assay [3], in [4], in assay [5] and in assay [6] was “inactive” throughout. The Potency entry in assay [7], in assay [13], in [16], in assay [9], in [10] and in [11] was “inactive” in each case. Moreover, the Potency entry in assay [14], in assay [15] and in assay [12] was “inactive” throughout.

With `CC(=O)[O-].CC(=O)[O-].O.O.O.[Pb+2]`, the Potency result in assay [1], in assay [2], in assay [3], in assay [4], in [5] and in [6] was “inactive” throughout. Moreover, the Potency entry in assay [7], in [8], in [10], in assay [11] and in assay [12] was “inactive” throughout.

`O=S(=O)(O)F`: the Potency result in assay [1], in assay [2], in assay [3], in assay [5], in [6] and in assay [7] was “inactive” each time. Moreover, the Potency entry in [8], in assay [13], in assay [16], in assay [9], in assay [10] and in assay [11] was “inactive” throughout. The Potency entry in assay [17], in assay [14], in assay [15] and in assay [12] was “inactive” throughout.

With `Cc1cc(C2CC2)nc(Nc2ccccc2)n1`, the Potency result in [1], in assay [2], in assay [4], in [7], in assay [8] and in assay [16] was “inactive” throughout. In addition, the Potency result in [9], in assay [11], in [17], in assay [14], in [15] and in assay [12] was “inactive” in each case. For the same compound, the Potency is 24.3 µM (active) in assay [3] and 48.6 µM (active) in assay [5].

In the case of `CC(C)C(Nc1ccc(C(F)(F)F)cc1Cl)C(=O)OC(C#N)c1cccc(Oc2ccccc2)c1` (stereo not drawn), the Potency entry in assay [1], in assay [2], in [3], in assay [4], in assay [5] and in assay [6] was “inactive” in each case. Moreover, the Potency result in [13], in assay [10], in [11], in assay [17] and in assay [12] was “inactive” in each case. Further, the Potency in assay [8] was 43.6 µM (active).

`COc1ccc2[nH]cc(CCN(C(C)C)C(C)C)c2c1`: the Potency entry in assay [1], in assay [2], in assay [3], in [4], in assay [5] and in assay [6] was “inactive” throughout. Further, the Potency entry in assay [8], in [9], in assay [14], in [15] and in assay [12] was “inactive” throughout.
